# How the values were obtained:
# Experiment in all cases: DAPPL (digital affinity profiling via proximity ligation, sequencing); 10 mM Tris-HCl pH 7.5, 50 mM NaCl, 1 mM DTT, 4% glycerol, room temperature, 30 min; GST-TFs on glutathione beads, 16-mer random dsDNA library, 0.1% formaldehyde crosslink after washing; high values mean tight binding
# [1] = target: T1, FEV (Homo sapiens, UniProt Q99581 1-238); settings: protein: recombinant; tags: N-terminal GST; dsDNA, one strand shown
# T1 sequence: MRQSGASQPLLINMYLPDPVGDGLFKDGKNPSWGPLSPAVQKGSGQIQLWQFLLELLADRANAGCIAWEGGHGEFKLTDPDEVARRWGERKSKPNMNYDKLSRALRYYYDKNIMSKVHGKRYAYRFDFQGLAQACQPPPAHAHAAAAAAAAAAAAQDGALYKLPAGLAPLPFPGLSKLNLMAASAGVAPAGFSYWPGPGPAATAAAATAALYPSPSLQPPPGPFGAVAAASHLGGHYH
# Procedure, shortened: (§1)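 After expression in yeast as GST fusions, human transcription factors were bound to glutathione beads, DNA-barcoded and mixed with a tag-only sample. The pools were incubated with 200 nmole of a 16-mer random double-stranded DNA library in Tris/NaCl/DTT/glycerol buffer (30 min, room temperature), washed and crosslinked with 0.1% formaldehyde. Proximity ligation with BsaI/T4 ligase ran for 1 h at 37 °C, before PCR amplification and sequencing on an Illumina NextSeq500. Binding signal is a hexamer's read frequency for a factor divided by its frequency for the tag-only sample.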
# [2] = target: ETV5 (Homo sapiens, UniProt P41161 1-510); settings: protein: recombinant; tags: N-terminal GST; dsDNA, one strand shown
# Procedure, shortened: as §1
# [3] = target: HSF1 (Homo sapiens, UniProt Q00613 1-529); settings: protein: recombinant; tags: N-terminal GST; chain copies: 3; dsDNA, one strand shown
# Procedure, shortened: as §1
# [4] = target: T2, SPIC (Homo sapiens, UniProt Q8N5J4 1-248); settings: protein: recombinant; tags: N-terminal GST; dsDNA, one strand shown
# T2 sequence: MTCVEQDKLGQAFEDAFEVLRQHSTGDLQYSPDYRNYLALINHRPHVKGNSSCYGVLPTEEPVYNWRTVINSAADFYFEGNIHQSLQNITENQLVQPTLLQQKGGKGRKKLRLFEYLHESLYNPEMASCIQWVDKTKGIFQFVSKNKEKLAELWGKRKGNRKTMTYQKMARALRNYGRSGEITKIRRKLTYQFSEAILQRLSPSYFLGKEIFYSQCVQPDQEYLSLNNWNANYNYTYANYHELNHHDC
# Procedure, shortened: as §1
# [5] = target: ELF4 (Homo sapiens, UniProt Q99607 1-663); settings: protein: recombinant; tags: N-terminal GST; dsDNA, one strand shown
# Procedure, shortened: as §1
# [6] = target: T3, ELK4 (Homo sapiens, UniProt P28324-2 1-405); settings: protein: recombinant; tags: N-terminal GST; dsDNA, one strand shown
# T3 sequence: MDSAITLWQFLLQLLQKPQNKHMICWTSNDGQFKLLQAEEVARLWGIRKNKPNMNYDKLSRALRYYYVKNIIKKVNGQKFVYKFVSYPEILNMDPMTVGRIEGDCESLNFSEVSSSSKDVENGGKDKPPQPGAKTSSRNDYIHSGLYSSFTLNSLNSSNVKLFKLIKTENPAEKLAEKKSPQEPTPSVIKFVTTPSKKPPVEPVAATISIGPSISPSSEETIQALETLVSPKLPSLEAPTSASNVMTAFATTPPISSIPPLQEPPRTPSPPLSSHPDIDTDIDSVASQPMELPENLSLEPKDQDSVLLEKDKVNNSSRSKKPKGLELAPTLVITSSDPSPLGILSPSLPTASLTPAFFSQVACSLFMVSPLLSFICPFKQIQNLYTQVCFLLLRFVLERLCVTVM
# Procedure, shortened: as §1
# [7] = target: T4, ETV2 (Homo sapiens, UniProt O00321 1-342); settings: protein: recombinant; tags: N-terminal GST; dsDNA, one strand shown
# T4 sequence: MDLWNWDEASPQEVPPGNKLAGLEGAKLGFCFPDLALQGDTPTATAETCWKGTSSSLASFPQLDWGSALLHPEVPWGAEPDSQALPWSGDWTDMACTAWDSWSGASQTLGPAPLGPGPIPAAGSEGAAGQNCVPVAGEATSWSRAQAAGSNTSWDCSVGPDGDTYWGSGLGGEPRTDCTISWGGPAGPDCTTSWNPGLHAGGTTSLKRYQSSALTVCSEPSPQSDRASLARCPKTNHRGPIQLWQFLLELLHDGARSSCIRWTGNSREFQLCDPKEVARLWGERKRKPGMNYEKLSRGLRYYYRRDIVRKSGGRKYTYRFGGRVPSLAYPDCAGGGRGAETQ
# Procedure, shortened: as §1
# [8] = target: T5, ELF3 (Homo sapiens, UniProt P78545 1-371); settings: protein: recombinant; tags: N-terminal GST; dsDNA, one strand shown
# T5 sequence: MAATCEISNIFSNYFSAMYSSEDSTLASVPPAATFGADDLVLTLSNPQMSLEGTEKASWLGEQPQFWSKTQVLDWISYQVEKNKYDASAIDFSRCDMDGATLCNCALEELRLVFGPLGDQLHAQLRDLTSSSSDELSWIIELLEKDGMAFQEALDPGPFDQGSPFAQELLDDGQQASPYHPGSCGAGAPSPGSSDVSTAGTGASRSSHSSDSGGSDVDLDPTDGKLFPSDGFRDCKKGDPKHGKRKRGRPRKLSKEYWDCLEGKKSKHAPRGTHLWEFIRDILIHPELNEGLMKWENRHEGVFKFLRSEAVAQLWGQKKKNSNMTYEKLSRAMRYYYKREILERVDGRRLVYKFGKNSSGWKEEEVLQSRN
# Procedure, shortened: as §1
# [9] = target: CRX (Homo sapiens, UniProt O43186 1-299); settings: protein: recombinant; tags: N-terminal GST; dsDNA, one strand shown
# Procedure, shortened: as §1
# [10] = target: ETV1 (Homo sapiens, UniProt P50549 1-477); settings: protein: recombinant; tags: N-terminal GST; dsDNA, one strand shown
# Procedure, shortened: as §1
# [11] = target: T6, ERF (Homo sapiens, UniProt P50548 1-548); settings: protein: recombinant; tags: N-terminal GST; dsDNA, one strand shown
# T6 sequence: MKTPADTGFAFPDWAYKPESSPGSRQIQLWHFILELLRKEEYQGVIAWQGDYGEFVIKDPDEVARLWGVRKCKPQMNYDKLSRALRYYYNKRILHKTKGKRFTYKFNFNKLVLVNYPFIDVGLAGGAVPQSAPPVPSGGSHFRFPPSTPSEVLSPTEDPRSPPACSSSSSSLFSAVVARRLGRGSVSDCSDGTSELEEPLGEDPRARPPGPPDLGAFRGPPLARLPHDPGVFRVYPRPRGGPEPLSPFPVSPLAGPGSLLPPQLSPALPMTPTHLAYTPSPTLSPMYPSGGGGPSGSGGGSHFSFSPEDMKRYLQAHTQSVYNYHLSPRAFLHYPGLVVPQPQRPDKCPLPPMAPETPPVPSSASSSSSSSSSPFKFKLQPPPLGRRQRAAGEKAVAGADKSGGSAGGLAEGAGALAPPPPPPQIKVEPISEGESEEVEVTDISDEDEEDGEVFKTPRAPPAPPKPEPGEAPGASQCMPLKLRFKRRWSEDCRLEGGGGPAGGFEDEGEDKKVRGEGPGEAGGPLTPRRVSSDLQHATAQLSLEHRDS
# Procedure, shortened: as §1
# [12] = target: T7, ETV3L (Homo sapiens, UniProt Q6ZN32 1-361); settings: protein: recombinant; tags: N-terminal GST; dsDNA, one strand shown
# T7 sequence: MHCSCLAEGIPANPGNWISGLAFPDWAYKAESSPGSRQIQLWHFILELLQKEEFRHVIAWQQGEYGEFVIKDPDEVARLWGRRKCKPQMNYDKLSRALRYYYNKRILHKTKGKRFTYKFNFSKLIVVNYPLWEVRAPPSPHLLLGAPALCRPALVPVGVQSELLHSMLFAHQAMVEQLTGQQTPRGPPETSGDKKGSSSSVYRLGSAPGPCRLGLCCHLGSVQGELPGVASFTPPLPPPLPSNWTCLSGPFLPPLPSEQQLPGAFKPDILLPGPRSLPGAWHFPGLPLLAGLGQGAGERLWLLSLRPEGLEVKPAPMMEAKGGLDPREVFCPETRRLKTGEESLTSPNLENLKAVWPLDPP
# Procedure, shortened: as §1
# [13] = target: T8, ETS2 (Homo sapiens, UniProt P15036 1-469); settings: protein: recombinant; tags: N-terminal GST; dsDNA, one strand shown
# T8 sequence: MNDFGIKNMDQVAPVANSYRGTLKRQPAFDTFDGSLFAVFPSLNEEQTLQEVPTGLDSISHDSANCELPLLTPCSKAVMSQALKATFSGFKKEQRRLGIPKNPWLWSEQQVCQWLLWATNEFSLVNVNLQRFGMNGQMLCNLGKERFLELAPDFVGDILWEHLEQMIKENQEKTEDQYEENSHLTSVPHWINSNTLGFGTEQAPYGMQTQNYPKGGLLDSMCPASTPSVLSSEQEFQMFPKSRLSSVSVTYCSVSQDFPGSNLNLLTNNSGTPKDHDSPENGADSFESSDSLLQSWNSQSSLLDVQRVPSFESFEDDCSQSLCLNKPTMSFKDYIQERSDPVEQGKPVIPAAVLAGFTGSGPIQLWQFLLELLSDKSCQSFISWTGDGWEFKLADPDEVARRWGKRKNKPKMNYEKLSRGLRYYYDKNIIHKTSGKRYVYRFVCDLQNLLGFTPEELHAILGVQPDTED
# Procedure, shortened: as §1
# [14] = target: T9, SPDEF (Homo sapiens, UniProt O95238 1-335); settings: protein: recombinant; tags: N-terminal GST; dsDNA, one strand shown
# T9 sequence: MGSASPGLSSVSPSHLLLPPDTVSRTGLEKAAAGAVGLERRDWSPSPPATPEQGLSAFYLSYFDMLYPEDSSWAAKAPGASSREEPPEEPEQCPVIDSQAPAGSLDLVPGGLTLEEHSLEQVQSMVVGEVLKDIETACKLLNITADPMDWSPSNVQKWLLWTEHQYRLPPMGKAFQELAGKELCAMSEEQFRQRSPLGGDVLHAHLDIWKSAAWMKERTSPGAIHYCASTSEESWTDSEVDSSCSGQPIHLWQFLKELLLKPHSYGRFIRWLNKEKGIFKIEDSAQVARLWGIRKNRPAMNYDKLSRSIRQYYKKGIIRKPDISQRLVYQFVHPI
# Procedure, shortened: as §1
# [15] = target: T10, ETV7 (Homo sapiens, UniProt Q9Y603 1-341); settings: protein: recombinant; tags: N-terminal GST; dsDNA, one strand shown
# T10 sequence: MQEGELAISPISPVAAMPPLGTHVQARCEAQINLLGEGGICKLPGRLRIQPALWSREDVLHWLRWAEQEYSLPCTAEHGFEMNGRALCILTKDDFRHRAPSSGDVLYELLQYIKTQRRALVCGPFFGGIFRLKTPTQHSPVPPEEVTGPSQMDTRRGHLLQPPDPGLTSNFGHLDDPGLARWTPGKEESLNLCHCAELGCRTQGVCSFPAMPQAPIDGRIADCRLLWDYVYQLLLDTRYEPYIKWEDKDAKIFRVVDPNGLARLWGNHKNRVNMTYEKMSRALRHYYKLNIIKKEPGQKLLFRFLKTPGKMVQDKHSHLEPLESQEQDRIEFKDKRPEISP
# Procedure, shortened: as §1
# [16] = target: T11, ELF5 (Homo sapiens, UniProt Q9UKW6-2 1-255); settings: protein: recombinant; tags: N-terminal GST; dsDNA, one strand shown
# T11 sequence: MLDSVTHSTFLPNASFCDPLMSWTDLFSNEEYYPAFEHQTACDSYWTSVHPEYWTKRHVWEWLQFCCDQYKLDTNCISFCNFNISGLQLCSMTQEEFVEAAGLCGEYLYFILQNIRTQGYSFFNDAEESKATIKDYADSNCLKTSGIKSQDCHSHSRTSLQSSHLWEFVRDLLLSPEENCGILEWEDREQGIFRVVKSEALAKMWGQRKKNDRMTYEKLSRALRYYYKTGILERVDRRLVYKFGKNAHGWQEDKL
# Procedure, shortened: as §1
# [17] = target: T12, ETV3 (Homo sapiens, UniProt P41162-2 1-143); settings: protein: recombinant; tags: N-terminal GST; dsDNA, one strand shown
# T12 sequence: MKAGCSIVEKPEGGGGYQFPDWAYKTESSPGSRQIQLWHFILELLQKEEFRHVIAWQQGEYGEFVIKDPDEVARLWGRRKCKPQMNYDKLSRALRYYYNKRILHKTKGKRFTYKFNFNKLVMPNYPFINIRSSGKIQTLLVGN
# Procedure, shortened: as §1
# [18] = target: ETV6 (Homo sapiens, UniProt P41212 1-452); settings: protein: recombinant; tags: N-terminal GST; dsDNA, one strand shown
# Procedure, shortened: as §1
# Chain of ETV5 (P41161 whole entry): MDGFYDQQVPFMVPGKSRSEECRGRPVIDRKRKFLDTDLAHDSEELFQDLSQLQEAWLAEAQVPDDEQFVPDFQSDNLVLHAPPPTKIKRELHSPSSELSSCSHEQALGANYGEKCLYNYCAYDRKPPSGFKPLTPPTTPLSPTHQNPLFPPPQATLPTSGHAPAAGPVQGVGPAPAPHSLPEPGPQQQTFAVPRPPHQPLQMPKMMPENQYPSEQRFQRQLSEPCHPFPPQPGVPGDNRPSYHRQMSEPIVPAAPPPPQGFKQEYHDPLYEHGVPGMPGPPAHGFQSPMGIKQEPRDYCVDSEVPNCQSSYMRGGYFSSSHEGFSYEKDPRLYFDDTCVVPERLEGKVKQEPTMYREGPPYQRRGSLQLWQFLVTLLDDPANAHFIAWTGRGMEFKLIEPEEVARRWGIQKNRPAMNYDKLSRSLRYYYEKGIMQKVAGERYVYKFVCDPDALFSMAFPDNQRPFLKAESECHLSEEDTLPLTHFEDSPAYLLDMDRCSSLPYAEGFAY
# Chain of CRX (O43186 whole entry): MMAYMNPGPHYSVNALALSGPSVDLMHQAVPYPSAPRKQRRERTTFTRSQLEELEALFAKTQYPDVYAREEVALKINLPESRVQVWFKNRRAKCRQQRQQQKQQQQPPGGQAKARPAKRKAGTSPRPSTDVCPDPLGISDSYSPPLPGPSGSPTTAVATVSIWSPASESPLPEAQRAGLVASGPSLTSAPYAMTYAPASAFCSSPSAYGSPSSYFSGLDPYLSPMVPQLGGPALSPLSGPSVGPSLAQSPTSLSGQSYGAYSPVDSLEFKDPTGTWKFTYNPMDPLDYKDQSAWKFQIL
# Chain of ETV1 (P50549 whole entry): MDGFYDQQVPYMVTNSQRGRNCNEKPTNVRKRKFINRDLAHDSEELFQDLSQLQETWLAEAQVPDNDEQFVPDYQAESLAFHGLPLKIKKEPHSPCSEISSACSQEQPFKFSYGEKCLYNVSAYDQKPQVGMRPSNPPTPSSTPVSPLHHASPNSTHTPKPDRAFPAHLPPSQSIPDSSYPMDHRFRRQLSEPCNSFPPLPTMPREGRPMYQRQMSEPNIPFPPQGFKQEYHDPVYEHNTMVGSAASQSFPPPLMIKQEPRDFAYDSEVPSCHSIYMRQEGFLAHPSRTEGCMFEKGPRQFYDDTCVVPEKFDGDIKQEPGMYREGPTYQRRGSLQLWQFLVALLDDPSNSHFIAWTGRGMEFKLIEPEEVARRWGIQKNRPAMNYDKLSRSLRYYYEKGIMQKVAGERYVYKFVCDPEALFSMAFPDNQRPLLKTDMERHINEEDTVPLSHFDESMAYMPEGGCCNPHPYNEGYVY
# Chain of ELF4 (Q99607 whole entry): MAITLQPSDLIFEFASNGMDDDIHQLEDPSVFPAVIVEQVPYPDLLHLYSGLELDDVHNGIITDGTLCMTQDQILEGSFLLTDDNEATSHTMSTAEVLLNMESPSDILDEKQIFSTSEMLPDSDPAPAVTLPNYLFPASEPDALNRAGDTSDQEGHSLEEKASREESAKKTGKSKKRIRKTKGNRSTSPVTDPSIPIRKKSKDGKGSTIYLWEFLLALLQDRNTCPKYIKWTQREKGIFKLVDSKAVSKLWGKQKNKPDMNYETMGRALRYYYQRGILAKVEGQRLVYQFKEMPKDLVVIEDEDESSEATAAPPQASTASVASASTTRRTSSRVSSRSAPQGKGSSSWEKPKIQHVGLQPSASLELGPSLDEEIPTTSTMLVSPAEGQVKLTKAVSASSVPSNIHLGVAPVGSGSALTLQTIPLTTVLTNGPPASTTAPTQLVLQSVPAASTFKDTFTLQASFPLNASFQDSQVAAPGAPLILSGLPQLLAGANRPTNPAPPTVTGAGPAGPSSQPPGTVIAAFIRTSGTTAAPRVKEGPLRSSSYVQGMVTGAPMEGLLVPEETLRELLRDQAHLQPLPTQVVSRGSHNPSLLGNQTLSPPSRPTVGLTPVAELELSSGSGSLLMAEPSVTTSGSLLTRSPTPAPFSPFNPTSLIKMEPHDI
# Chain of HSF1 (Q00613 whole entry): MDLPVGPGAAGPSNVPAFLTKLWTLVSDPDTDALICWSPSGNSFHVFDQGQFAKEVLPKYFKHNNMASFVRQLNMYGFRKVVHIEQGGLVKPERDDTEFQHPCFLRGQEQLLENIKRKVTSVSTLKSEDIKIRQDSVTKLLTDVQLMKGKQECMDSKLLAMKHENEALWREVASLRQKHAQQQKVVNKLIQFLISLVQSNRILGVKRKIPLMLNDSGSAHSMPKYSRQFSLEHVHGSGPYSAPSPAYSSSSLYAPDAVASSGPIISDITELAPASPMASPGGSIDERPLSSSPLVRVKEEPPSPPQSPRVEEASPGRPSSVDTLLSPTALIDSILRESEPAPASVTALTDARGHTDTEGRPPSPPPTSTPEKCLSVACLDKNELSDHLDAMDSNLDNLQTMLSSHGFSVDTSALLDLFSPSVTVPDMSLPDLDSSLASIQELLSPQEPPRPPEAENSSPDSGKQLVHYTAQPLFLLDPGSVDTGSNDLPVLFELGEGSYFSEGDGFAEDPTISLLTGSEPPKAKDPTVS
# Chain of ETV6 (P41212 whole entry): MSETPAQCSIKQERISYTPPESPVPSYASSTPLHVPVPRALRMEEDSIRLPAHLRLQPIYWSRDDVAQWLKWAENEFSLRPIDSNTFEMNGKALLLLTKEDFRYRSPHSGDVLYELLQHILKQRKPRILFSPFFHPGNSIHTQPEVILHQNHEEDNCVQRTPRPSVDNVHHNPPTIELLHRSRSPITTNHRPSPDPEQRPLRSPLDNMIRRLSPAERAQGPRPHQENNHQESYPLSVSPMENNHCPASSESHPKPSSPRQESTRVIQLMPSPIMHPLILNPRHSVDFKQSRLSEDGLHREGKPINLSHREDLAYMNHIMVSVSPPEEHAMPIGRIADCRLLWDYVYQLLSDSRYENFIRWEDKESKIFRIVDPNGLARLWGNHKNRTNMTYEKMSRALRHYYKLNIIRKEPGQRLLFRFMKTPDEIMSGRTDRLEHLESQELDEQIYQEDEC
sequence,measurement,setting,value
TAAGAA,binding signal,[1],"1.05 fold enrichment (6-mer frequency, TF over GST control)"
same,binding signal,[2],"1.1 fold enrichment (6-mer frequency, TF over GST control)"
same,binding signal,[3],"1.77 fold enrichment (6-mer frequency, TF over GST control)"
same,binding signal,[4],"1.21 fold enrichment (6-mer frequency, TF over GST control)"
same,binding signal,[5],"1.13 fold enrichment (6-mer frequency, TF over GST control)"
same,binding signal,[6],"1.09 fold enrichment (6-mer frequency, TF over GST control)"
same,binding signal,[7],"1.2 fold enrichment (6-mer frequency, TF over GST control)"
same,binding signal,[8],"1.02 fold enrichment (6-mer frequency, TF over GST control)"
same,binding signal,[9],"1.96 fold enrichment (6-mer frequency, TF over GST control)"
same,binding signal,[10],"1.13 fold enrichment (6-mer frequency, TF over GST control)"
same,binding signal,[11],"1.11 fold enrichment (6-mer frequency, TF over GST control)"
same,binding signal,[12],"1.09 fold enrichment (6-mer frequency, TF over GST control)"
same,binding signal,[13],"1.03 fold enrichment (6-mer frequency, TF over GST control)"
same,binding signal,[14],"1.06 fold enrichment (6-mer frequency, TF over GST control)"
same,binding signal,[15],"1.12 fold enrichment (6-mer frequency, TF over GST control)"
same,binding signal,[16],"1.03 fold enrichment (6-mer frequency, TF over GST control)"
same,binding signal,[17],"1.07 fold enrichment (6-mer frequency, TF over GST control)"
same,binding signal,[18],"1.08 fold enrichment (6-mer frequency, TF over GST control)"

# From paper PMC7862700, “An all-to-all approach to the identification of sequence-specific readers for epigenetic DNA modifications on cytosine”
